Measurements published in paper PMC8222333, “AsCas12a ultra nuclease facilitates the rapid generation of therapeutic cell medicines”.
Residue numbers refer to the chain shown, from its start.

Tests used:
Experiment in all cases: Spec-seq (native PAGE EMSA with sequencing of bound and unbound); 25 mM Tris-HCl pH 7.4, 150 mM KCl, 5 mM MgCl2, 10% glycerol, 1 mM DTT, 40 ng/uL salmon sperm DNA; 400 nM Cas12a, 480 nM crRNA, 50 nM library, 37 C 1 h; native PAGE at room temperature; high values mean tight binding
Details in all cases: protein: recombinant
[1] = target: dAsCas12a Ultra (Acidaminococcus sp., UniProt U2UMQ6 1-1307, M537R;F870L;D908A;E993A;D1235A)
[2] = target: dAsCas12a S542R (Acidaminococcus sp., UniProt U2UMQ6 1-1307, S542R;D908A;E993A;D1235A);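 also: relative affinity from the bound to unbound sequence frequency ratio in Spec-seq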
[3] = target: d-enCas12a (Acidaminococcus sp., UniProt U2UMQ6 1-1307, E174R;S542R;K548R;D908A;E993A;D1235A)
[4] = target: d-enCas12a-Ultra (Acidaminococcus sp., UniProt U2UMQ6 1-1307, E174R;S542R;K548R;M537R;F870L;D908A;E993A;D1235A);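 also: relative affinity from the bound to unbound sequence frequency ratio in Spec-seq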
[5] = target: dAsCas12a E174R (Acidaminococcus sp., UniProt U2UMQ6 1-1307, E174R;D908A;E993A;D1235A);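 also: relative affinity from the bound to unbound sequence frequency ratio in Spec-seq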

B1: GGGA (dsDNA)
DNA 1: GCTATCTAGTGCTCAGTACGCACTGGGGAAGGAAACTTCTGGCAGGACCAGGTCATGAGATCGGAAGAGCACACGTCTGAACTCCAGTCA
DNA 2: TGACTGGAGTTCAGACGTGTGCTCTTCCGATCTCATGACCTGGTCCTGCCAGAAGTTTCCTTCCCCAGTGCGTACTGAGCACTAGATAGC
RNA: AAUUUCUACUCUUGUAGAUAGGAAACUUCUGGCAGGACC
[1]
  binding signal: -8.93 lnKA
[2]
  binding signal: -8.02 lnKA
[3]
  binding signal: -5.68 lnKA
[4]
  binding signal: -3.47 lnKA

B2: TCAC (dsDNA)
DNA 1: B1 DNA 1 with G26T, G27C, G28A, A29C
DNA 2: B1 DNA 2 with T62G, C63T, C64G, C65A
RNA: B1 RNA
[1]
  binding signal: -8.33 lnKA
[2]
  binding signal: -7.5 lnKA
[3]
  binding signal: -5.3 lnKA
[4]
  binding signal: -3 lnKA

B3: TAGA (dsDNA)
DNA 1: B1 DNA 1 with G26T, G27A
DNA 2: B1 DNA 2 with C64T, C65A
RNA: B1 RNA
[1]
  binding signal: -8.98 lnKA
[2]
  binding signal: -8.65 lnKA
[3]
  binding signal: -5.31 lnKA
[4]
  binding signal: -3.33 lnKA

B4: GGTA (dsDNA)
DNA 1: B1 DNA 1 with G28T
DNA 2: B1 DNA 2 with C63A
RNA: B1 RNA
[1]
  binding signal: -7.78 lnKA
[5]
  binding signal: -8.41 lnKA
[2]
  binding signal: -7.66 lnKA
[3]
  binding signal: -3.21 lnKA
[4]
  binding signal: -0.816 lnKA

B5: TCCT (dsDNA)
DNA 1: B1 DNA 1 with G26T, G27C, G28C, A29T
DNA 2: B1 DNA 2 with T62A, C63G, C64G, C65A
RNA: B1 RNA
[1]
  binding signal: -8.78 lnKA
[5]
  binding signal: -8.39 lnKA
[2]
  binding signal: -5.43 lnKA
[3]
  binding signal: -3.98 lnKA
[4]
  binding signal: -0.951 lnKA

B6: GGTC (dsDNA)
DNA 1: B1 DNA 1 with G28T, A29C
DNA 2: B1 DNA 2 with T62G, C63A
RNA: B1 RNA
[1]
  binding signal: -8.4 lnKA
[5]
  binding signal: -8.96 lnKA
[2]
  binding signal: -8.74 lnKA
[3]
  binding signal: -3.44 lnKA
[4]
  binding signal: -0.971 lnKA

B7: TATT (dsDNA)
DNA 1: B1 DNA 1 with G26T, G27A, G28T, A29T
DNA 2: B1 DNA 2 with T62A, C63A, C64T, C65A
RNA: B1 RNA
[1]
  binding signal: -8.42 lnKA
[5]
  binding signal: -8.04 lnKA
[2]
  binding signal: -7.99 lnKA
[3]
  binding signal: -3.27 lnKA
[4]
  binding signal: -1.25 lnKA

B8: GTGT (dsDNA)
DNA 1: B1 DNA 1 with G27T, A29T
DNA 2: B1 DNA 2 with T62A, C64A
RNA: B1 RNA
[1]
  binding signal: -8.66 lnKA
[5]
  binding signal: -8.98 lnKA
[2]
  binding signal: -8.04 lnKA
[3]
  binding signal: -5.78 lnKA
[4]
  binding signal: -3.14 lnKA

B9: TCCA (dsDNA)
DNA 1: B1 DNA 1 with G26T, G27C, G28C
DNA 2: B1 DNA 2 with C63G, C64G, C65A
RNA: B1 RNA
[1]
  binding signal: -7.24 lnKA
[5]
  binding signal: -6.64 lnKA
[2]
  binding signal: -3.52 lnKA
[3]
  binding signal: -2.15 lnKA
[4]
  binding signal: -0.457 lnKA

B10: GGTT (dsDNA)
DNA 1: B1 DNA 1 with G28T, A29T
DNA 2: B1 DNA 2 with T62A, C63A
RNA: B1 RNA
[1]
  binding signal: -8.59 lnKA
[5]
  binding signal: -8.64 lnKA
[2]
  binding signal: -8.19 lnKA
[3]
  binding signal: -5.45 lnKA
[4]
  binding signal: -2.7 lnKA

B11: TCAA (dsDNA)
DNA 1: B1 DNA 1 with G26T, G27C, G28A
DNA 2: B1 DNA 2 with C63T, C64G, C65A
RNA: B1 RNA
[1]
  binding signal: -8.83 lnKA
[2]
  binding signal: -7.68 lnKA
[3]
  binding signal: -5.65 lnKA
[4]
  binding signal: -3.39 lnKA

B12: GTCT (dsDNA)
DNA 1: B1 DNA 1 with G27T, G28C, A29T
DNA 2: B1 DNA 2 with T62A, C63G, C64A
RNA: B1 RNA
[1]
  binding signal: -8.79 lnKA
[5]
  binding signal: -8.88 lnKA
[2]
  binding signal: -7.55 lnKA
[3]
  binding signal: -4.02 lnKA
[4]
  binding signal: -0.927 lnKA

B13: TAAA (dsDNA)
DNA 1: B1 DNA 1 with G26T, G27A, G28A
DNA 2: B1 DNA 2 with C63T, C64T, C65A
RNA: B1 RNA
[1]
  binding signal: -8.83 lnKA
[2]
  binding signal: -8.25 lnKA
[3]
  binding signal: -5.38 lnKA
[4]
  binding signal: -3.04 lnKA

B14: GTGA (dsDNA)
DNA 1: B1 DNA 1 with G27T
DNA 2: B1 DNA 2 with C64A
RNA: B1 RNA
[1]
  binding signal: -7.93 lnKA
[5]
  binding signal: -8.87 lnKA
[2]
  binding signal: -7.67 lnKA
[3]
  binding signal: -5.45 lnKA
[4]
  binding signal: -3.14 lnKA

B15: TCCG (dsDNA)
DNA 1: B1 DNA 1 with G26T, G27C, G28C, A29G
DNA 2: B1 DNA 2 with T62C, C63G, C64G, C65A
RNA: B1 RNA
[1]
  binding signal: -7.52 lnKA
[5]
  binding signal: -7.89 lnKA
[2]
  binding signal: -3.6 lnKA
[3]
  binding signal: -3.12 lnKA
[4]
  binding signal: -0.639 lnKA
